The whole screen tested about 220,000 compounds, of which about 2,000 (0.91%) were called active. Roughly 2% stayed inconclusive and do not appear here. Only a sample is shown. Potency and affinity values are given separately. Values without a mark were called inactive. No stated cut-off is given here; in the data, inconclusive means inhibition above about 80% without an active follow-up result; inactive means below that; test concentration not stated here.

This experiment is described as follows: M. tuberculosis H37Rv growth inhibitors, H37Rv strain (AID 1626).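 Further: bacteria incubated seven days before Alamar blue readout; 0% = bacteria only wells and 100% = bacteria with antibiotic wells.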 To be noted: active compounds read high, concentration not given here.
Turning to `Cc1ccccc1COc1ccc(/C=C(\C#N)C(N)=O)cc1`, the inhibition was 6.69%.

`CCOc1ccc(OCCN(C)Cc2ccccc2)cc1`: the inhibition is 4.01%.

On to `COc1cc(-c2nc3ccc4ccccc4c3c3c2CCC3)cc(OC)c1OC`, for which the inhibition was -4.59%.

With `Cc1cc(-c2cccc([N+](=O)[O-])c2)nc2ccc3ccccc3c12`, the inhibition was -9.17%.

For the molecule `Oc1ccc(-c2nc3ccc4ccccc4c3c3c2CCC3)cc1O`, the inhibition is 1.26%.

Turning to `COc1cc(-c2nc3ccc4ccccc4c3c3c2CCC3)ccc1O`, the inhibition is 20.8%.

Take `Cc1ccc(/C=C/C(=O)NCc2ccncc2)cc1`: the inhibition was 7.66%.

`Cn1c(N)c(C(=O)COC(=O)C2CCCC2)c(=O)n(C)c1=O`: the inhibition is -2.87%.

With `Cc1ccc(S(=O)(=O)N(C)C)cc1NC(=S)NNC(=O)C(N)=O`, the inhibition is 1.54%.

Consider `CCCCCCC(=O)N(O)C1CC(=O)N(c2ccc(Cl)cc2)C1=O` (stereo unspecified), for which the inhibition is 7.87%.

For `CCOCCOC(=O)c1cccc(NC(=O)OCC)c1`, the inhibition was -3.13%.

As for `C=CCn1c(O)c(N=NC(=O)CNC(=O)/C=C/c2ccco2)c2ccccc21`, the inhibition is -15.1%.

Consider `OCc1nc2ccccc2n1/N=C/c1cccs1`, for which the inhibition is 1.55%.

As to `Cc1ccc(/C=N/n2c(C)nc3ccccc3c2=O)s1`, the inhibition is -1.18%.

Take `O=[N+]([O-])c1ccc(O)c(/C=N/n2c(CO)nc3ccccc32)c1`: the inhibition is -3.46%.

With `Cc1cc2ncn(/N=C/c3cc(Br)ccc3O)c2cc1C`, the inhibition is -5.04%.

As to `Cc1nc2ccccc2n1/N=C/c1cccnc1`, the inhibition was -6.36%.

For `Cc1cc2ncn(/N=C/c3cccnc3)c2cc1C`, the inhibition was 7.38%.

Turning to `OCCN(CCO)CC(O)COc1ccc(C23CC4CC(CC(C4)C2)C3)cc1` (stereo unspecified), the inhibition was 24.6%.

Turning to `CCC1CCCCN1CCCNC(=O)Cn1nc(-c2ccc(C)cc2)ccc1=O` (stereo unspecified), the inhibition was -8.72%.

For the molecule `O=C(CSc1nnc(-c2ccco2)n1Cc1ccco1)Nc1ccccc1`, the inhibition is -2.58%.

For `Cc1cccc(NP(=O)(Oc2ccccc2F)Oc2ccccc2F)c1C`, the inhibition is 1.18%.

Take `O=C(NCc1ccccc1)c1ccccc1-c1nc2ccccc2[nH]1`: the inhibition was 4.78%.

On to `CCOC(=O)Cc1c(C)nc2c(-c3ccc(Cl)cc3)c(C)[nH]n2c1=O`, for which the inhibition is 78.8%.

Regarding `Cc1ccc(-c2csc(NC(=O)CSc3nc(C)cc(=O)[nH]3)n2)cc1`, the inhibition is 1.91%.

On to `Clc1ccc(-c2cc(-c3nnc4n3CCCCC4)c3ccccc3n2)cc1`, for which the inhibition was 71.9%.

On to `OC(c1cc(C(F)(F)F)nc2c(Cl)cc(Cl)cc12)C1CCCCN1` (stereo unspecified), for which the inhibition is 49.4%.

Consider `CCN(CC)S(=O)(=O)c1ccc(N2CCCC2)c(NC(=O)CC(C)(C)C)c1`, for which the inhibition was -7.98%.

Turning to `O=C(Nc1cc(Sc2ccccn2)cc([N+](=O)[O-])c1)c1ccc(Cl)cc1`, the inhibition was 7.55%.

Turning to `COC(=O)c1cc(OC)c(OC)cc1NC(=S)Nc1cc(Cl)ccc1OC`, the inhibition was -12%.

As for `Nc1ccc(Nc2nc(-c3cc4ccccc4oc3=O)cs2)cc1`, the inhibition is -8.26%.

Take `O=C(Nc1nc(-c2cc3ccccc3oc2=O)cs1)c1ccco1`: the inhibition is -2.76%.

Turning to `CC1=C(C(=O)Nc2ccccc2)C2(CCCCC2)C(C#N)=C(S)N1`, the inhibition is -2.79%.

On to `Cc1ccc(S(=O)(=O)N(C)C)cc1NC(=O)COC(=O)CCC(=O)c1cccs1`, for which the inhibition was 0.54%.

`COc1ccc2c(c1)c(C(=O)CN1CCN(C(=O)c3ccco3)CC1)c(C)n2C`: the inhibition is 3.66%.

Take `COc1ccc(C(CC(=O)c2ccc(C)cc2)Nc2ccc([N+](=O)[O-])cc2)cc1` (stereo unspecified): the inhibition is 13.5%.

Take `Cc1ccc(NCC(=O)c2ccc([N+](=O)[O-])cc2)cc1`: the inhibition was 6.43%.

On to `CC1(C)CC(=O)c2sc(N3CCCCC3)nc2C1`, for which the inhibition was 1.75%.

For the molecule `Fc1ccc(-c2nnn3c2nc(NCc2ccccc2)c2ccccc23)cc1`, the inhibition was -3.18%.

Regarding `COc1ccc(COC(=O)Nc2cc3c(C(F)(F)F)nn(C)c3s2)cc1`, the inhibition was 0.73%.

Consider `Cn1nc(C(F)(F)F)c2cc(NC(=O)OCc3ccc(F)cc3)sc21`, for which the inhibition was -0.24%.

As for `COc1ccc(CNC(=O)COC(=O)/C=C/c2ccc(Cl)cc2)cc1`, the inhibition is 2.04%.

For `COc1ccc(-c2nc(N)n(C(=O)c3ccccc3)n2)cc1`, the inhibition is 6.59%.

In the case of `O=C(NC1CCCCCC1)c1ccc(=O)n(Cc2ccccc2)n1`, the inhibition was -0.36%.

As to `COC(=O)c1ccc2c(c1O)C(=O)c1ccccc1C2=O`, the inhibition was 1.91%.

On to `CC(C)COC(=O)c1ccccc1C(=O)OCC(C)C`, for which the inhibition was -10%.

On to `CCOC(=O)c1c(C)oc2c1c(CN1CCN(CCO)CC1)c(O)c1ccccc12`, for which the inhibition was 3.65%.

For `O=C(CN1CC=C(c2ccccc2)CC1)NC(=O)NCc1ccco1`, the inhibition was -3.79%.

For the molecule `COc1ccc(-c2cc3ccccc3n2CC(O)CN2CCN(CCO)CC2)cc1` (stereo unspecified), the inhibition is 4.8%.

For `O=C(c1ccco1)N1CCN(CC(O)Cn2c3ccccc3c3ccccc32)CC1` (stereo unspecified), the inhibition was 1.44%.

On to `COc1ccc(-c2cc3ccccc3n2CC(O)CN2CCCCC2)cc1` (stereo unspecified), for which the inhibition is 3%.

Consider `OC(COc1ccccc1)Cn1c2ccccc2c2ccccc21` (stereo unspecified), for which the inhibition was 41.6%.

For the molecule `OC(CN1CCN(c2ccccc2)CC1)Cn1c2ccccc2c2ccccc21` (stereo unspecified), the inhibition is 11.9%.

For the molecule `Cc1ccc(OCC(O)CN2CCN(CC(O)COc3ccc(C)cc3)CC2)cc1` (stereo unspecified), the inhibition is 2.23%.

Consider `CCOc1ccc(CN2CCN(C(=O)c3ccccc3)CC2)cc1`, for which the inhibition was 0.42%.

For `Cc1ccc(OCC(O)Cn2c3ccccc3c3ccccc32)cc1` (stereo unspecified), the inhibition was 72.7%.

As to `O=C(N/N=C/c1c(Cl)cccc1Cl)c1ccccc1F`, the inhibition is 65.5%.

`O=C(CNc1ccccc1)NN=C1CCCC1`: the inhibition was -7.1%.

For the molecule `COc1cccc(CNC(=O)CCC2CCCN(C(=O)c3cscn3)C2)c1` (stereo unspecified), the inhibition is -1.29%.

Consider `CCOC(=O)N1CCN(C(=O)Nc2ccc(NC(=O)N3CCN(C(=O)OCC)CC3)cc2)CC1`, for which the inhibition was -0.49%.

Take `COc1ccccc1/C=C/C(=O)N1CCOCC1`: the inhibition was -12.7%.

For `O=C(NCCCN1CCOCC1)/C(=C/c1ccc(F)cc1)NC(=O)c1ccccc1`, the inhibition is -5.09%.

Turning to `CC1(C)NC(=O)N(CC(=O)Nc2cc(S(=O)(=O)N3CCOCC3)ccc2N2CCOCC2)C1=O`, the inhibition is 0.65%.

As for `C=CCNC(=O)NC(=O)COC(=O)[C@H](C)NS(=O)(=O)c1c(C)c(C)cc(C)c1C`, the inhibition was 0.16%.

Turning to `COC(=O)c1ccc(Cn2cnc3c(cnn3-c3ccc(C)c(C)c3)c2=O)o1`, the inhibition was -9.12%.

For `COc1ccc2c(c1)CCCN2C(N)=O`, the inhibition was -8.08%.

Regarding `C=CCn1c(SCc2csc(-c3ccc(Cl)cc3)n2)nnc1-c1ccccc1OC`, the inhibition is 7.93%.

Take `C=CCn1c(SCC(=O)c2ccc(O)c(O)c2)nnc1-c1ccccc1OC`: the inhibition is -2%.

In the case of `COc1cc(NS(=O)(=O)c2ccc(NC(=O)NC3CCCCC3)cc2)nc(OC)n1`, the inhibition is -5.16%.

For the molecule `Cc1cccc(C(=O)N2CCC(=O)N(C(COCc3cccc(Cl)c3)Cc3ccccc3)CC2)c1` (stereo unspecified), the inhibition is -0.5%.

For the molecule `O=C(CCN1C(=O)C2CCCCC2C1=O)Nc1nc(-c2ccccc2)cs1` (stereo unspecified), the inhibition was 6.05%.

For the molecule `O=C(CCN1C(=O)C2CCCCC2C1=O)Nc1ccc(F)c(F)c1F` (stereo unspecified), the inhibition was -4.84%.

On to `CCOC(=O)C1(CC2CCCCO2)CCN(C(=O)NCc2ccccc2)CC1` (stereo unspecified), for which the inhibition was 4.64%.

Turning to `COc1ccc(-c2cc(C(F)(F)F)nc(N3CCOCC3)n2)cc1`, the inhibition was -0.92%.

As to `c1ccc(-c2cnc(-c3ccccc3)nc2)cc1`, the inhibition is -5.94%.

Regarding `Nc1c(Cl)nc(-c2ccccc2)nc1Cl`, the inhibition was 0.39%.

Take `O=C(CCN1C(=O)C2C3C=CC(C3)C2C1=O)Nc1nccs1` (stereo unspecified): the inhibition was -5.43%.

In the case of `O=C1CNC(=S)N1CCc1ccc(Cl)cc1`, the inhibition was -6.23%.

Take `CCc1ccccc1NC(=O)CN(C)C(=O)CSc1nn(-c2ccc(F)cc2)c(=S)s1`: the inhibition was -11.2%.

Take `COc1ccc(-c2nc(C(F)(F)F)c(OC)o2)cc1OC`: the inhibition is -0.95%.

As to `O=C(C1CCN(Cc2ccc(F)cc2)CC1)N1CCN(C/C=C/c2ccccc2)CC1`, the inhibition was 5.92%.

For the molecule `O=C(Nc1ccc(F)cc1)N1CCN(C/C=C/c2ccccc2)CC1`, the inhibition was -13%.

`COCCNC(=O)CN(C)S(=O)(=O)c1ccc(Br)cc1`: the inhibition was -4.89%.

Take `Cc1cc(C(=O)c2ccc(Cl)cc2)c(NC(=O)CCl)s1`: the inhibition was 73.2%.

Consider `CCc1cc(C(=O)c2ccc(C)cc2)c(NC(=O)CCl)s1`, for which the inhibition was 76.6%.

Take `COc1ccc(-c2nnc(SCC(=O)N3CCCC3)o2)cc1OC`: the inhibition was -0.93%.

As to `O=C(CSc1nnc(-c2cccnc2)o1)OC1CCCCC1`, the inhibition is -4.83%.

With `O=C(CSc1nnc(-c2cccs2)o1)OCc1ccccc1`, the inhibition is -0.9%.

Consider `COc1ccc(-c2nnc(SCC(=O)N3CCOCC3)o2)cc1OC`, for which the inhibition is -5.9%.

As for `COc1ccc(OC)c(C(=O)CSc2nnc(-c3ccc(OC)c(OC)c3)o2)c1`, the inhibition was -6.09%.

As for `COc1ccc(-c2nnc(SCC(=O)N3CCCCC3)o2)cc1OC`, the inhibition is 5%.

With `COc1cc(-c2nnc(SCC(=O)c3ccc(C)cc3)o2)cc(OC)c1OC`, the inhibition is 2.03%.

Turning to `O=C(CSc1nnc(-c2cccs2)o1)N1CCCCC1`, the inhibition was 1.5%.

Regarding `C=CCn1nnnc1-c1cc(Cl)cc(Cl)c1`, the inhibition was 2.4%.

With `CCCn1nc(C(=O)OCC(=O)c2c(N)n(C)c(=O)n(C)c2=O)c2ccccc2c1=O`, the inhibition is 5.18%.

For the molecule `N#Cc1c(/N=C/c2cccnc2)sc2c1CCCC2`, the inhibition is 2.15%.

In general, inhibition refers to the relative decrease from the control value, in per cent.
